Measurements reported in PubChem BioAssay AID651610 (Broad Institute, 2012).
The whole screen tested about 360,000 compounds, of which about 3,900 (1.1%) were called active.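 How the source made its calls: active means mean replicate inhibition score of at least 50 and every replicate individually at or above 50; inconclusive means only one of the two criteria met; inactive means mean below 50 and not all replicates reaching 50.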 Many of the other results were omitted from the sample, so actives are more common in it than they were.

Test: inhibitors of HIV-1 Env-driven cell-cell fusion, primary screen, HeLa-JRFL effector, CEM21 target cells, luciferase (AID 651610);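 further: 0% = plate neutral controls and 100% = maraviroc near 300 nM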
Settings: stronger effect = higher value; at 16.7 µM unless noted

inhibition, inactive:
C[C@@H]1CN([C@H](C)CO)C(=O)c2cc(NC(=O)Nc3ccccc3)ccc2O[C@@H](C)CCCCO[C@H]1CN(C)Cc1ccc(C(F)(F)F)cc1 5.92%
C[C@H]1CCCCO[C@@H](CN(C)Cc2ccc(C(=O)O)cc2)[C@@H](C)CN([C@@H](C)CO)C(=O)c2cc(NS(C)(=O)=O)ccc2O1 18.6%
Cc1ccc(CN(CC(=O)NC2CCCCC2)C(=O)c2csnn2)cc1 -2.9% [at 12.3 µM]
CCC(C)N1C(=S)SC(C)(C)C1N(O)C(=O)NC1CCCCC1 (stereo not given) 16.9% [at 12.3 µM]
COC(=O)C1=C(C(=O)OC)C2C=C(C(C)C)C1C(=O)C2(C)O (stereo not given) -16.5% [at 12.3 µM]
CSCc1nnc(NC(=O)c2ccc(S(=O)(=O)N3CCCCC3C)cc2)o1 (stereo not given) -0.826% [at 12.3 µM]
COc1ccc(C(=O)Nc2cc(S(=O)(=O)N3CCCC3)ccc2Cl)cc1 -8.82% [at 12.3 µM]
CCCCOCCCNC(=O)C[C@@H]1C[C@@]2(C(=O)OCC)CCCC=C2N(CCC2=CCCCC2)C1=O 34.4% [at 12.3 µM]
CCN1C(=O)[C@@H]2[C@@H](c3ccc(-c4cccc(Cl)c4)cc3)N3CCC[C@@]3(C(=O)OC)[C@@H]2C1=O -3.1% [at 12.3 µM]
COC(=O)[C@H](CC(C)C)NS(=O)(=O)c1c(F)cccc1F -17.9% [at 12.3 µM]
C[C@@H]1CN([C@H](C)CO)S(=O)(=O)c2ccc(Br)cc2O[C@@H]1CN(C)Cc1cncnc1 -25.8%
C[C@H](CO)N1C[C@H](C)[C@H](CN(C)S(=O)(=O)c2ccc(F)cc2)Oc2ncc(-c3ccc(F)cc3)cc2C1=O 24.9%
CO[C@H]1CN(C)C(=O)c2ccc(NS(=O)(=O)c3ccccc3)cc2OC[C@@H](C)N(Cc2nccs2)C[C@@H]1C -11.1%
CNC(=O)C[C@@H]1CC[C@H]2[C@H](COc3ccc(NC(=O)c4cccc(OC)c4)cc3C(=O)N2C)O1 -18.7%
CCCNC(=O)Nc1ccc2c(c1)C(=O)N(C)C[C@H](OC)[C@@H](C)CN(C)[C@@H](C)CO2 18.7%
CCOC(=O)C(Cc1ccccc1)NC(=O)CCC(=O)c1ccc(OC)cc1 (stereo not given) 4.22% [at 12.3 µM]
C/C(=N/NC(=O)c1ccncc1)c1ccc2c(c1)OCO2 -13.1% [at 12.3 µM]
COc1ccc(NC(=O)Nc2ccc3c(c2)CC(=O)N([C@H](C)CO)C[C@H](C)[C@H](CN(C)S(=O)(=O)c2ccc(OC)cc2)O3)cc1 42.7%
Cc1ccccc1S(=O)(=O)NCC[C@@H]1CC[C@H](NC(=O)C2CC2)[C@@H](CO)O1 0.439%
COc1ccc2c3c(n(C)c2c1)[C@H](CO)N(C(=O)NC(C)C)CC31CCN(C(=O)NC(C)C)CC1 25.2%
COc1ccccc1CC1(C)C(=O)Nc2ccc(OC(F)(F)F)cc21 (stereo not given) 5.2% [at 12.3 µM]
O=C(CCS(=O)(=O)c1ccccc1)NC1CCCC1 11.3% [at 12.3 µM]
CN(C)CC(=O)N[C@H]1CC[C@H](CCNC(=O)C2CCCCC2)O[C@H]1CO -245%
O=C(CSc1nnc(Cc2ccccc2)n1-c1ccccc1)N1CCOCC1 -26.5% [at 12.3 µM]
Cc1nn(Cc2ccc(F)cc2)c(C)c1NC(=O)c1cccnc1Cl 0.276% [at 12.3 µM]
CNC[C@H]1Oc2cc(-c3ccc(OC)cc3)ccc2S(=O)(=O)N([C@H](C)CO)C[C@@H]1C 1.64%
Cc1noc(C)c1S(=O)(=O)N(C)C[C@@H]1OCc2ccccc2-c2ccccc2C(=O)N([C@@H](C)CO)C[C@H]1C 28.5%
Cc1noc(C)c1S(=O)(=O)Nc1ccc2c(c1)C(=O)N([C@H](C)CO)C[C@@H](C)[C@@H](CN(C)S(=O)(=O)c1ccc(Cl)cc1)O2 -6.25%
C[C@@H]1CN([C@@H](C)CO)C(=O)c2cc(NC(=O)Cc3ccccc3)ccc2O[C@@H]1CN(C)S(=O)(=O)c1ccccc1 -22.1%
Cc1noc(C)c1C(=O)NCC1COc2ccccc2O1 (stereo not given) -5.41% [at 12.3 µM]
Cc1cccc(N(CC(O)CN(C)C)S(=O)(=O)c2ccccc2)c1 (stereo not given) -28.3% [at 12.3 µM]
C[C@H](CO)N1C[C@H](C)[C@@H](CN(C)C(=O)C2CC2)Oc2cc(C#CC(C)(C)O)ccc2S1(=O)=O -33.6%

inhibition, active:
O=C(c1ccccc1)N1CCN(c2cc(-c3ccccc3)nc3cc(-c4cccc(Cl)c4)nn23)CC1 57.4% [at 12.3 µM]
COc1cccc(CNc2nc(NCc3ccccc3OC)nc3ccsc23)c1 72.3% [at 12.3 µM]
CCCCOCCCNC(=O)C[C@@H]1C[C@@]2(C(=O)OC)CCCCC=C2N(CCC2=CCCCC2)C1=O 63.6% [at 12.3 µM]
Cc1cc(C)c2cc(CN(Cc3nnnn3Cc3ccc(F)cc3)C3CCCC3)c(=O)[nH]c2c1 84.5% [at 12.3 µM]
Cc1nn(Cc2ccc(F)cc2)c(C)c1NC(=O)c1noc2c1CCc1ccccc1-2 57.4% [at 12.3 µM]
O=C(CCS(=O)(=O)c1ccccc1)Nc1nc2c(s1)CCCC2 60.1% [at 12.3 µM]
CC(=O)c1ccc(S(=O)(=O)N2CCN(c3nc4c(C)c(C)ccc4cc3C#N)CC2)cc1 82.5% [at 12.3 µM]
Cn1c2ccccc2c2c(C(=O)N3CCN(c4ccc(F)cc4)CC3)cn(C3CCCC3)c(=O)c21 67.5% [at 12.3 µM]
